{"source": "the supplement of paper PMC11001985", "data": [{"compound": "C#CCNC(=O)CCSSCCC(=O)NCCc1ccc(C=O)c(C=O)c1", "assay": "lysine labeling ratio R10:1 (500 µM / 50 µM probe), SILAC-ABPP in living cells; higher = lower intrinsic lysine reactivity toward the probe, active = 2 or less", "conditions": "HeLa; probe concentrations 500 vs 50 µM", "procedure,_shortened": "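In PBS at room temperature, living HeLa cells grown with SILAC light or heavy labels were treated with 50 µM or 500 µM of an alkyne-tagged, disulfide-linked lysine probe, with label swaps in both directions. Analysis was by LC-MS/MS on a TIMS-TOF Pro after click to biotin-azide, neutravidin capture and DTT release. For each lysine, R is the median across forward and reverse replicates of the filtered median high-probe/low-probe MS1 peptide ratio, capped at 20.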", "values": [{"target": "TLN1 (lysine site: K1544) (UniProt Q9Y490)", "sequence (Q9Y490 whole entry)": "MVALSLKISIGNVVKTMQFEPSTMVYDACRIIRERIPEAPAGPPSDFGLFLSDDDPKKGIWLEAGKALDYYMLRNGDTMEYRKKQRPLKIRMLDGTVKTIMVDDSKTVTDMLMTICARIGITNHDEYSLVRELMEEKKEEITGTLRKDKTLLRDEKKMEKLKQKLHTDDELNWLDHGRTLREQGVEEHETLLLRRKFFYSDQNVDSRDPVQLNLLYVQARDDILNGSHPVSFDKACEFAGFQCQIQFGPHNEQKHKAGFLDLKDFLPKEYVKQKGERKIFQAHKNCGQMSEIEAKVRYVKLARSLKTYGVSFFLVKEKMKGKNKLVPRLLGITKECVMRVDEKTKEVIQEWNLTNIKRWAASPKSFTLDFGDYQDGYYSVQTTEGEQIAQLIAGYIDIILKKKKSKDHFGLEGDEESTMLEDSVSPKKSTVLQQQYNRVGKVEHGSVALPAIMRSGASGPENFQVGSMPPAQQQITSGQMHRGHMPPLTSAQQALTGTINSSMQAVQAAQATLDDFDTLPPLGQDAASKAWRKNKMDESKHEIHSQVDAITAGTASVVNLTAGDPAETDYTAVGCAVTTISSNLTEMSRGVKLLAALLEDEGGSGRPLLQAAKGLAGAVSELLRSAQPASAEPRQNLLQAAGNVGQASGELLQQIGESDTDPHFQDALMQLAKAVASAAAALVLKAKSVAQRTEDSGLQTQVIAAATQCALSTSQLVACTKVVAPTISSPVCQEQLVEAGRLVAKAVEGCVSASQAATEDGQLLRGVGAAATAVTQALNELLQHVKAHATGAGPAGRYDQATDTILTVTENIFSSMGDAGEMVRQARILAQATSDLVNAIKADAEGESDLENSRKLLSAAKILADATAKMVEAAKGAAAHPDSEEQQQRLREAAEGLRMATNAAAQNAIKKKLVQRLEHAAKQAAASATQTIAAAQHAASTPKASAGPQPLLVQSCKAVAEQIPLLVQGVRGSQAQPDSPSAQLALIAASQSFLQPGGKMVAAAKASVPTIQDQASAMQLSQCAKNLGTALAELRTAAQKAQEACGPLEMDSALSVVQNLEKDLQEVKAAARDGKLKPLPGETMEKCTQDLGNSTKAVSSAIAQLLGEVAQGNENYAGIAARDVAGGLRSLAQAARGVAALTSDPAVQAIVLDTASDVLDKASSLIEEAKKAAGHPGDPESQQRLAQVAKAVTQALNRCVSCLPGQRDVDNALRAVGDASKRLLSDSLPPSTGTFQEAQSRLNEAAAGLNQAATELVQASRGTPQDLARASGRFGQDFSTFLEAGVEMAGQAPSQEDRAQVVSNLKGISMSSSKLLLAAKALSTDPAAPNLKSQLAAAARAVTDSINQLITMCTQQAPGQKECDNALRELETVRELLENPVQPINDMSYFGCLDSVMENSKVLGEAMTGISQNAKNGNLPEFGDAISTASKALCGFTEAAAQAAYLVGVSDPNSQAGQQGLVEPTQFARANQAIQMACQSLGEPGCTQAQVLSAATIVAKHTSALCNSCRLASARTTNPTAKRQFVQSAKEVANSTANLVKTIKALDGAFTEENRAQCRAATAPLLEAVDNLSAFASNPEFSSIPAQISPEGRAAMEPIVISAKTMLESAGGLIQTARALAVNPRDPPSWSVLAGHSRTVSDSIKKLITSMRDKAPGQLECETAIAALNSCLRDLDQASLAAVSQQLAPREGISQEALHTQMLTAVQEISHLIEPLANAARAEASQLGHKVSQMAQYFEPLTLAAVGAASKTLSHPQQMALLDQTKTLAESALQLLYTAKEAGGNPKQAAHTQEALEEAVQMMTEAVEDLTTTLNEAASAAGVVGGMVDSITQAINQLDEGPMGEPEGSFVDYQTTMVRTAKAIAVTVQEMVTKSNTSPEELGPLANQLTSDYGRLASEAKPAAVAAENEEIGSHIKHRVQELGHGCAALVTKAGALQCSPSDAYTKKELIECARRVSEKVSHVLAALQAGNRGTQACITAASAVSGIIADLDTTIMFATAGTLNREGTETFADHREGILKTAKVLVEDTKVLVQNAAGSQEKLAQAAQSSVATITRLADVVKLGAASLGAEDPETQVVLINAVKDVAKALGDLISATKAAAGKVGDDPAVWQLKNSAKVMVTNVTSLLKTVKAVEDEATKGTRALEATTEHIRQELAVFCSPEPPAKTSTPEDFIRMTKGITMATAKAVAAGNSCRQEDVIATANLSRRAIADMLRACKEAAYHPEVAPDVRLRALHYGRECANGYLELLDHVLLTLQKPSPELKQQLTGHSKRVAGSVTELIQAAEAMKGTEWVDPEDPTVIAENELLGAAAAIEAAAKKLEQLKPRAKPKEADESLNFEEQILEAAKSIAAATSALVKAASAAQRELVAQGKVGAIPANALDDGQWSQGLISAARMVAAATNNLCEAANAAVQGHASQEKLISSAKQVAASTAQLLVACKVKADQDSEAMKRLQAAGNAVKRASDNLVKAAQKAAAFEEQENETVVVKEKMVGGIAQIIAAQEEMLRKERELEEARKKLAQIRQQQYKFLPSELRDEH", "lysine labeling ratio R10:1": "1.54 (active)"}, {"target": "CLTC (lysine site: K619) (UniProt Q00610)", "lysine labeling ratio R10:1": "2.75 (inactive)"}, {"target": "P4HB (lysine site: K328) (UniProt P07237)", "lysine labeling ratio R10:1": "1.54 (active)"}, {"target": "ARHGDIA (lysine site: K43) (UniProt P52565)", "lysine labeling ratio R10:1": "1.51 (active)"}, {"target": "MYH9 (lysine site: K1673) (UniProt P35579)", "lysine labeling ratio R10:1": "5.57 (inactive)"}, {"target": "UniProt Q9UHN6 (lysine site: K767)", "lysine labeling ratio R10:1": "3.26 (inactive)"}, {"target": "HSPA5 (lysine site: K523) (UniProt P11021)", "lysine labeling ratio R10:1": "3.39 (inactive)"}, {"target": "RPL4 (lysine site: K259) (UniProt P36578)", "lysine labeling ratio R10:1": "1.88 (active)"}, {"target": "WDR1 (lysine site: K7) (UniProt O75083)", "lysine labeling ratio R10:1": "0.76 (active)"}, {"target": "FLNB (lysine site: K681) (UniProt O75369)", "lysine labeling ratio R10:1": "2.09 (inactive)"}, {"target": "NUCB1 (lysine site: K302) (UniProt Q02818)", "lysine labeling ratio R10:1": "2.22 (inactive)"}, {"target": "ROBO1 (lysine site: K232) (UniProt Q9Y6N7)", "lysine labeling ratio R10:1": "5.29 (inactive)"}, {"target": "LPL (lysine site: K129) (UniProt P06858)", "lysine labeling ratio R10:1": "1.65 (active)"}, {"target": "VAPA (lysine site: K188) (UniProt Q9P0L0)", "lysine labeling ratio R10:1": "1.99 (active)"}, {"target": "MAP4 (lysine site: K946) (UniProt P27816)", "lysine labeling ratio R10:1": "1.95 (active)"}, {"target": "XRCC6 (lysine site: K129) (UniProt P12956)", "lysine labeling ratio R10:1": "1.62 (active)"}, {"target": "DYNC1H1 (lysine site: K4406) (UniProt Q14204)", "lysine labeling ratio R10:1": "3.65 (inactive)"}, {"target": "MLEC (lysine site: K69) (UniProt Q14165)", "lysine labeling ratio R10:1": "1.64 (active)"}, {"target": "CD109 (lysine site: K573) (UniProt Q6YHK3)", "lysine labeling ratio R10:1": "2.8 (inactive)"}, {"target": "FLNA (lysine site: K2025) (UniProt P21333)", "lysine labeling ratio R10:1": "3.25 (inactive)"}, {"target": "CCT4 (lysine site: K395) (UniProt P50991)", "lysine labeling ratio R10:1": "3.34 (inactive)"}, {"target": "TNFRSF10A (lysine site: K191) (UniProt O00220)", "lysine labeling ratio R10:1": "6.6 (inactive)"}, {"target": "EZR (lysine site: K344) (UniProt P15311)", "lysine labeling ratio R10:1": "7.1 (inactive)"}, {"target": "ATP1B1 (lysine site: K134) (UniProt P05026)", "lysine labeling ratio R10:1": "6.75 (inactive)"}, {"target": "ALCAM (lysine site: K76) (UniProt Q13740)", "lysine labeling ratio R10:1": "6.62 (inactive)"}, {"target": "ECE1 (lysine site: K177) (UniProt P42892)", "lysine labeling ratio R10:1": "7.91 (inactive)"}, {"target": "TLN1 (lysine site: K1948) (UniProt Q9Y490)", "lysine labeling ratio R10:1": "0.788 (active)"}, {"target": "PTPRS (lysine site: K370) (UniProt Q13332)", "sequence (Q13332 whole entry)": "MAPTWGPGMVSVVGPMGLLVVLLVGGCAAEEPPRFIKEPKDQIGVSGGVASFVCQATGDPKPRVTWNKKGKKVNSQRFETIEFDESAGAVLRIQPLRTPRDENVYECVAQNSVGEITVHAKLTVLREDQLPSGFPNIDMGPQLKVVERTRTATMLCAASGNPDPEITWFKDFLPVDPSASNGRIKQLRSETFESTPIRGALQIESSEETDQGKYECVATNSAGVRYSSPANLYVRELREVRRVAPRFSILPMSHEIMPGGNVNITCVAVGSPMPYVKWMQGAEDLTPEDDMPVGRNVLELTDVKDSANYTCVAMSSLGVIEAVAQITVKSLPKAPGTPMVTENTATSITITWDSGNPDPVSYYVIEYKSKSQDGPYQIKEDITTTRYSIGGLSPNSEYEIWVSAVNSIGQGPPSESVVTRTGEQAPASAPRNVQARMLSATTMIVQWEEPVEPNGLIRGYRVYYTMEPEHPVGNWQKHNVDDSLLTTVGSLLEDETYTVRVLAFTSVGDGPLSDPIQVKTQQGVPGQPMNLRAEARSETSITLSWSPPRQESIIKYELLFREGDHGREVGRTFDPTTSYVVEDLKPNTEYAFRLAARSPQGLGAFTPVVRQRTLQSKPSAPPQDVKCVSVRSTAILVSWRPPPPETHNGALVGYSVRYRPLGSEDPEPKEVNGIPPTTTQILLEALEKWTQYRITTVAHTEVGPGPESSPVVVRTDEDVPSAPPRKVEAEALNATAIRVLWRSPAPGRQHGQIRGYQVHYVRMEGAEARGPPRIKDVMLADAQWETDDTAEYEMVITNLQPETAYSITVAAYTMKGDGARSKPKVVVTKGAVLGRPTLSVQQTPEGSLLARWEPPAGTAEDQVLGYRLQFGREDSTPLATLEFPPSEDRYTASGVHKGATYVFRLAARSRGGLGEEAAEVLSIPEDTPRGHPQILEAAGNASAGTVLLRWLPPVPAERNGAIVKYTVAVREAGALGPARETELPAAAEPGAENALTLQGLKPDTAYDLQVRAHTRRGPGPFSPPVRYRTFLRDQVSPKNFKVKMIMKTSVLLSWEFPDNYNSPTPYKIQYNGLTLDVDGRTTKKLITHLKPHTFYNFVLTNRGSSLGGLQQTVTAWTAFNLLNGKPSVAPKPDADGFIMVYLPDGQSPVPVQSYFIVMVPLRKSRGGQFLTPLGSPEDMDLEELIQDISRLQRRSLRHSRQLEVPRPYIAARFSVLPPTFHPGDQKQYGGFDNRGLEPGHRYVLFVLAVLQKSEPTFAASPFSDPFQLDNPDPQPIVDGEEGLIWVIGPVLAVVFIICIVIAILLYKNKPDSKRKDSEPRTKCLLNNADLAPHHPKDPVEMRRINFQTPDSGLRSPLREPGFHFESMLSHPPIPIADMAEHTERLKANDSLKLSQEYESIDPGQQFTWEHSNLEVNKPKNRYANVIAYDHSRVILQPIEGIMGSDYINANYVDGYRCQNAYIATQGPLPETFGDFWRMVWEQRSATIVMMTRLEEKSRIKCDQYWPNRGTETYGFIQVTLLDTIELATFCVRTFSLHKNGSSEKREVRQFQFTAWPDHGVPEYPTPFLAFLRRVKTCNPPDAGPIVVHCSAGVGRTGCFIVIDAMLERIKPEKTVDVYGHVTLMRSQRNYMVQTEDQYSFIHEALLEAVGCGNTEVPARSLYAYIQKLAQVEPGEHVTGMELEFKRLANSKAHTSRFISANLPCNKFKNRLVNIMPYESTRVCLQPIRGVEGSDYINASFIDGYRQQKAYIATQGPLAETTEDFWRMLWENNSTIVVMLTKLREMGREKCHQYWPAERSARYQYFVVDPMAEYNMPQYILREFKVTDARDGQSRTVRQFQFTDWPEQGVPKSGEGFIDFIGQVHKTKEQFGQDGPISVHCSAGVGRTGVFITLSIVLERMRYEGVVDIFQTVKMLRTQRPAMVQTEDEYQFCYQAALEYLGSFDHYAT", "lysine labeling ratio R10:1": "2.37 (inactive)"}, {"target": "TKT (lysine site: K314) (UniProt P29401)", "lysine labeling ratio R10:1": "5.08 (inactive)"}, {"target": "HNRNPM (lysine site: K145) (UniProt P52272)", "lysine labeling ratio R10:1": "2.08 (inactive)"}, {"target": "TFPI (lysine site: K68) (UniProt P10646)", "lysine labeling ratio R10:1": "1.41 (active)"}, {"target": "CLTA (lysine site: K242) (UniProt P09496)", "lysine labeling ratio R10:1": "5.68 (inactive)"}, {"target": "SLC3A2 (lysine site: K300) (UniProt P08195)", "lysine labeling ratio R10:1": "6.33 (inactive)"}, {"target": "CNP (lysine site: K101) (UniProt P09543)", "lysine labeling ratio R10:1": "2.62 (inactive)"}, {"target": "DDX5 (lysine site: K56) (UniProt P17844)", "sequence (P17844 whole entry)": "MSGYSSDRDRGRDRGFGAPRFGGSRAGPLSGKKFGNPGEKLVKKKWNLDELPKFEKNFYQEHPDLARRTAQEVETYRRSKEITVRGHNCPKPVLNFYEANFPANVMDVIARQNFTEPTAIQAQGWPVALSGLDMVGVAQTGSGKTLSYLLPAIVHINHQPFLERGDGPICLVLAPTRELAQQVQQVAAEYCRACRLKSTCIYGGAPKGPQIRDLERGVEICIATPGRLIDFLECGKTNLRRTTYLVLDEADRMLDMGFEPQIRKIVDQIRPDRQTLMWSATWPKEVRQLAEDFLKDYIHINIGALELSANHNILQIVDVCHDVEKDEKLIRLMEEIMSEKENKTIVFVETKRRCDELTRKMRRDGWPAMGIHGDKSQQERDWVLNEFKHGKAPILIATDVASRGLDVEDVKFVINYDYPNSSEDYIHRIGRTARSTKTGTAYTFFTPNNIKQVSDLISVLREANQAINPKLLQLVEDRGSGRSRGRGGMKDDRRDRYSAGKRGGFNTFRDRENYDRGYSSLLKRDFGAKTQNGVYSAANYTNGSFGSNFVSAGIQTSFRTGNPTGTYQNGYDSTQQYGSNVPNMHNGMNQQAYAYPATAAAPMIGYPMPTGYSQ", "lysine labeling ratio R10:1": "2.69 (inactive)"}, {"target": "FBLN1 (lysine site: K59) (UniProt P23142)", "lysine labeling ratio R10:1": "1.25 (active)"}, {"target": "UniProt Q13765 (lysine site: K82)", "lysine labeling ratio R10:1": "3.23 (inactive)"}, {"target": "DDX5 (lysine site: K80) (UniProt P17844)", "lysine labeling ratio R10:1": "3.64 (inactive)"}, {"target": "UniProt Q14696 (lysine site: K222)", "lysine labeling ratio R10:1": "3.35 (inactive)"}, {"target": "PTPRS (lysine site: K897) (UniProt Q13332)", "lysine labeling ratio R10:1": "2.19 (inactive)"}]}]}
